The values that follow come from PubChem BioAssay AID1053175 (ICCB-Longwood Screening Facility, Harvard Medical School, 2014).

Where “and” joins values, the source holds several entries; their conditions need not be identical. Equal entries are not always repeated. Out of some 330,000 compounds screened, about 700 (0.21%) were called active.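 Rule for the calls: active = OD600 absorbance below the run mean of sample wells minus 3.6 SD, in any replicate (cut at about 0.56 in these data); inactive = the rest.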 What follows is part of a selection rich in actives, with near analogues and random picks from the rest.

A short description of this assay: antibacterial activity against Escherichia coli – OD600, primary screen (AID 1053175). The following applies: Escherichia coli growth, OD600, 23 h; active compounds read low.
On to `O=C(C=Cc1cccs1)N1CCC2(CC1)Oc1ccc(F)cc1C(=O)C21CC(c2ccccc2)=NO1` (centres undefined), for which the OD600 absorbance is 0.718 (inactive).

Consider `O=C(Nc1ccc(Br)cn1)c1ccc([N+](=O)[O-])o1`, for which the OD600 absorbance is 0.518 (inactive).

Consider `CCc1ccc(-c2nn(-c3ccccc3C)cc2C(=O)N2CCN(C3CCS(=O)(=O)C3)CC2)cc1` (centres undefined), for which the OD600 absorbance is 0.66 (inactive).

Turning to `COc1cccc(C=NNc2nc3ccccc3n3cnnc23)c1`, the OD600 absorbance is 0.749 (inactive).

Consider `CC(C=NNC(=O)c1ccc2c(c1)OCO2)c1ccccc1` (centres undefined), for which the OD600 absorbance was 0.695 (inactive).

As for `O=C(COC(=O)c1ccc(F)cc1)NCC1COc2ccccc2O1` (centres undefined), the OD600 absorbance was 0.688 (inactive).

As to `Cc1csc(NC(=S)Nc2cccc(Cl)c2)n1`, the OD600 absorbance was 0.618 (inactive).

Regarding `O=C(O)C1=CC(c2ccc(Br)cc2)CC(OCc2ccc(CO)cc2)O1` (centres undefined), the OD600 absorbance was 0.678 (inactive) and 0.676 (inactive).

Regarding `CC(C)(C)NC(=O)CCN(N=Cc1ccccc1F)C1=NS(=O)(=O)c2ccccc21`, the OD600 absorbance is 0.627 (inactive).

For the molecule `CCC(C)N1CCC2(CC1)N=c1c(c3c4c5c(C)c(O)c3c(O)c1=NC(=O)C(C)=CC=CC(C)C(O)C(C)C(O)C(C)C(OC(C)=O)C(C)C(OC)C=CO[C@@](C)(O5)C4=O)N2` (some centres undefined), the OD600 absorbance is 0.076 (active).

With `CC1(C)CC2CC(C)(CN2C=Nc2sc3c(c2C#N)CC(C)(C)NC3(C)C)C1` (centres undefined), the OD600 absorbance is 0.649 (inactive).

In the case of `CNc1nc(C)nc(NN=Cc2ccccc2)n1`, the OD600 absorbance is 0.682 (inactive).

Regarding `CC(C)(C)C(COc1ccccc1[N+](=O)[O-])=NO`, the OD600 absorbance was 0.627 (inactive).

Take `CCOc1cc(C=NNc2ncnc(Cl)c2N)ccc1O`: the OD600 absorbance is 0.682 (inactive).

Take `C#CCNC(=O)C1=CC(c2coc3ccccc3c2=O)CC(OCc2ccc(CO)cc2)O1` (centres undefined): the OD600 absorbance was 0.691 (inactive) and 0.72 (inactive).

Consider `CC(=O)c1c(C)n([O-])c2ccccc2[n+]1=O`, for which the OD600 absorbance was 0.186 (active).

On to `NC(CCCN1CCCCC1)=NO`, for which the OD600 absorbance was 0.705 (inactive).

For `Nc1nnnn1N=Cc1ccc(O)cc1`, the OD600 absorbance is 0.733 (inactive).

In the case of `CC(=NNc1nnc(C)c(=O)[nH]1)C(=O)O`, the OD600 absorbance was 0.72 (inactive).

For `Cc1ccc(CN(Cc2cccnc2)C(=S)Nc2cccc(Cl)c2C)cc1`, the OD600 absorbance was 0.672 (inactive).

For the molecule `CC(C(=O)N1CCNCC1)n1cc(CCC(=O)O)nn1` (centres undefined), the OD600 absorbance is 0.694 (inactive).

In the case of `CCCOc1ccc(CNC(=S)NN=Cc2ccc([N+](=O)[O-])cc2)cc1`, the OD600 absorbance was 0.66 (inactive).

In the case of `Cc1nc2ccccn2c1C(=O)NN=Cc1ccc2c(c1)OCO2`, the OD600 absorbance was 0.657 (inactive).

For the molecule `O=Cc1c(Nc2ccccc2Cl)nc2ccccn2c1=O`, the OD600 absorbance was 0.678 (inactive).

Turning to `CCOC1OC(C(N)=O)=CC(c2ccccc2)C1CCCO` (centres undefined), the OD600 absorbance is 0.702 (inactive) and 0.686 (inactive).

As for `CCOC(=O)C1C2COc3cc(OC)ccc3C2N2C(=O)N(c3ccc(C(F)(F)F)cc3)C(=O)[C@@]12C` (some centres undefined), the OD600 absorbance was 0.696 (inactive) and 0.712 (inactive).

Take `Fc1ccc(N2CCN(Cc3cnc(Oc4ccc(Br)cc4)s3)CC2)cc1`: the OD600 absorbance was 0.726 (inactive).

Take `S=c1[nH]nc(-c2ccncc2)n1N=Cc1cccc2ccccc12`: the OD600 absorbance was 0.739 (inactive).

On to `CCc1n[nH]c(=S)n1N=Cc1c(O)ccc2ccccc12`, for which the OD600 absorbance was 0.677 (inactive).

For the molecule `O=C(CCNS(=O)(=O)c1ccc(Br)cc1)NCC1CCCO1` (centres undefined), the OD600 absorbance is 0.66 (inactive).

On to `O=C(Nc1nnc(C2COc3ccccc3O2)o1)c1ccc(F)cc1` (centres undefined), for which the OD600 absorbance was 0.346 (active).

Consider `CC(=NNC(=O)CCc1ccc(S(=O)(=O)N2CCOCC2)cc1)c1ccc(OC(F)F)cc1`, for which the OD600 absorbance was 0.715 (inactive).

Take `CCCC(O)c1cc2cc(OC)c(OC)cc2c(=O)o1` (centres undefined): the OD600 absorbance is 0.667 (inactive).

As to `Cc1nnc(NCCO)c2ccccc12`, the OD600 absorbance is 0.66 (inactive).

As to `CCNC(=S)NN=C(C)c1cc2ccccc2o1`, the OD600 absorbance is 0.669 (inactive).

Take `CCN1/C(=C/c2ccc3ccc(C)cc3[n+]2CC)Sc2ccccc21`: the OD600 absorbance was 0.506 (active).

Consider `CC(/C=C/c1ccccc1)=NNc1nc(C)cc(C)n1`, for which the OD600 absorbance is 0.667 (inactive).

For the molecule `O=C(CCCN1C(=O)CCC1=O)Nc1ccc(Cl)c(C(F)(F)F)c1`, the OD600 absorbance is 0.702 (inactive).

Consider `OCC1(CCOc2ccccc2)CCN(Cc2cn[nH]c2-c2ccccc2)CC1`, for which the OD600 absorbance was 0.675 (inactive).

`CCn1c(/C=C/c2ccc([N+](=O)[O-])o2)nc2ccccc2c1=O`: the OD600 absorbance is 0.629 (inactive).

On to `CCc1ccc(NC(=O)CC(C)=NNC(=O)OCc2ccc(OC)cc2)cc1`, for which the OD600 absorbance is 0.657 (inactive).

In the case of `COC(=O)[C@]1(Cc2ccccc2)NC(c2ccc(-c3cc(C(C)=O)cs3)cc2)C2C(=O)N(C)C(=O)C21` (some centres undefined), the OD600 absorbance was 0.738 (inactive).

With `CC(=NNC(=O)C1CC1)c1ccc(NC(=O)c2ccc(Br)o2)cc1`, the OD600 absorbance was 0.697 (inactive).

As for `CC(C)(C)N1C(=O)C2C(c3ccc(Br)cc3)N3C(=O)N(c4ccccc4)C(=O)[C@@]3(Cc3ccccc3)C2C1=O` (some centres undefined), the OD600 absorbance was 0.71 (inactive).

On to `COc1ccc(C2C3C(=O)N(C(C)(C)C)C(=O)C3[C@]3(C)C(=O)N(c4cccc(C)c4)C(=O)N23)cc1` (some centres undefined), for which the OD600 absorbance is 0.681 (inactive).

As for `O=C(NN=Cc1ccco1)c1cccs1`, the OD600 absorbance was 0.606 (inactive).

Consider `CCOC(=O)c1ccc(-c2ccc(C=NNC(=O)CN(c3ccccc3Cl)S(C)(=O)=O)o2)cc1`, for which the OD600 absorbance is 0.728 (inactive).

`Cc1ccccc1C(=O)ON=C1CCS(=O)(=O)c2sccc21`: the OD600 absorbance was 0.706 (inactive).

Regarding `O=C(C=Cc1ccccc1)NCCSCc1ccccc1Cl`, the OD600 absorbance is 0.63 (inactive).

As to `COc1ccc(C2C=CCN(S(=O)(=O)C=Cc3ccccc3)C(Cc3ccccc3)C(=O)N2Cc2ccc(F)cc2)cc1` (centres undefined), the OD600 absorbance is 0.733 (inactive).

In the case of `Cc1cccc(C)c1NC(=S)N(Cc1cccnc1)Cc1ccccc1Cl`, the OD600 absorbance is 0.706 (inactive).

Turning to `CC(Oc1ccccc1)C(=O)NN=Cc1ccccn1` (centres undefined), the OD600 absorbance was 0.654 (inactive).

As for `CC1CC2OC(=O)[C@]3(C)C2C(OC3(C)O)[C@]2(C)C(=O)C=CC12` (some centres undefined), the OD600 absorbance was 0.679 (inactive).

For the molecule `OC(CNCC1CCCO1)Cn1c2ccc(Br)cc2c2cc(Br)ccc21` (centres undefined), the OD600 absorbance was 0.547 (active).

Turning to `CCOC1OC(C(=O)N2CCN(Cc3ccc4c(c3)OCO4)CC2)=CC(c2ccc(Br)cc2)C1CCCO` (centres undefined), the OD600 absorbance is 0.677 (inactive) and 0.735 (inactive).

Turning to `COc1ccc(S(=O)(=O)ON=C2CCCc3ccccc32)cc1`, the OD600 absorbance was 0.751 (inactive).

Regarding `CCc1noc(C)c1C(=O)NNC(=O)c1ccc(F)cc1`, the OD600 absorbance is 0.692 (inactive).

For `O=C(CN1CCN(c2ccc(F)cc2)CC1)Nc1ccccc1`, the OD600 absorbance was 0.673 (inactive).

As for `Cc1cccc(NC(=O)c2ccc([N+](=O)[O-])o2)c1`, the OD600 absorbance was 0.475 (active).
